These results are taken from PubChem BioAssay (EPA / NIEHS).

Common to all, as to settings: mRNA level, 48 h; actives raise or lower the signal
Read-out in test [1]: MYC, MYC (gene 4609)
The test is described as follows: LTEA_HepaRG_MYC: Life Technologies and Expression Analysis (LTEA) Assay for MYC using HepaRG (AID 2283518). The method in brief: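 HepaRG, ~100,000 cells/well, collagen I; 48 h plating; serum-free induction medium; 48 h dosing, duplicate, 100 uM top, half-log, 0.5% DMSO; total RNA → qRT-PCR MYC; gain/loss fit vs DMSO.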

Read-out in test [2]: Paternally Expressed 10 (PEG10), PEG10 (gene 23089)
The test can be described thus: LTEA_HepaRG_PEG10: Life Technologies and Expression Analysis (LTEA) Assay for Paternally Expressed 10 (PEG10) using HepaRG (AID 2283520). The method in brief: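 HepaRG, 48 h post-plating → serum-free induction medium → 48 h chemical exposure (duplicate, 8-pt, max 100 uM, half-log, 0.5% DMSO) → lysis in RLT → TaqMan qRT-PCR for PEG10, ACTB/GAPDH/POLR2A normalisation.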

Read-out in test [3]: Protein phosphatase 2A (PPP2R4), PTPA (gene 5524)
The test is described as follows: LTEA_HepaRG_PPP2R4: Life Technologies and Expression Analysis (LTEA) Assay for Protein phosphatase 2A (PPP2R4) using HepaRG (AID 2283522). The method in brief:
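Readout is PPP2R4 transcript level by microfluidic qRT-PCR after 48 h chemical treatment of human HepaRG liver cells. Concentrations spanned 100 uM downward in half-log steps; gain or loss of signal was fitted relative to DMSO.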

Read-out in test [4]: Phosphatase and tensin (PTEN), PTEN (gene 5728)
The test is described as follows: LTEA_HepaRG_PTEN: Life Technologies and Expression Analysis (LTEA) Assay for Phosphatase and tensin (PTEN) using HepaRG (AID 2283523). The method in brief:
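Read-out is PTEN transcript level by multiplexed TaqMan qRT-PCR after 48 h chemical treatment of human HepaRG cultures in serum-free induction medium. Concentrations spanned 100 uM downward in half-log steps, 0.5% DMSO throughout; activity fitted in both directions against vehicle.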

Read-out in test [5]: solute carrier (SLC22A1), SLC22A1 (gene 6580)
The test is described as follows: LTEA_HepaRG_SLC22A1: Life Technologies and Expression Analysis (LTEA) Assay for solute carrier (SLC22A1) using HepaRG (AID 2283524). The method in brief: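 HepaRG (human liver line), 48 h dosing in serum-free induction medium; 8 conc., half-log down from 100 uM, 0.5% DMSO vehicle, duplicates. Endpoint: SLC22A1 mRNA, qRT-PCR, housekeeping-normalized; gain/loss fit vs DMSO.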

Read-out in test [6]: Pyruvate Dehydrogenase Kinase 4 (PDK4), PDK4 (gene 5166)
The test can be described thus: LTEA_HepaRG_PDK4: Life Technologies and Expression Analysis (LTEA) Assay for Pyruvate Dehydrogenase Kinase 4 (PDK4) using HepaRG (AID 2283525). The method in brief: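 In this multiplexed human HepaRG expression assay, cells are treated 48 h with test chemicals across an eight-point range starting at 100 uM. PDK4 mRNA changes, normalized to ACTB/GAPDH/POLR2A, are fitted in both directions relative to vehicle.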

Read-out in test [7]: NAD(P)H dehydrogenase [quinone] 1 (NQO1), NQO1 (gene 1728)
The test can be described thus: LTEA_HepaRG_NQO1: Life Technologies and Expression Analysis (LTEA) Assay for NAD(P)H dehydrogenase [quinone] 1 (NQO1) using HepaRG (AID 2283526). The method in brief: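 HepaRG, 48 h post-plating → serum-free induction medium → test chemical 48 h (duplicate, 100 uM top, half-log x8, 0.5% DMSO) → RNA isolation → qRT-PCR, ACTB/GAPDH/POLR2A normalization; bidirectional curve fit vs DMSO baseline.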

Read-out in test [8]: Nuclear factor erythroid 2-related factor 2 (Homo sapiens) (UniProt Q16236)
The test can be described thus: LTEA_HepaRG_NFE2L2: Life Technologies and Expression Analysis (LTEA) Assay for Nuclear factor erythroid 2-related factor 2 (NFE2L2) Transcription Factor using HepaRG (AID 2283527). The method in brief: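 Transcript level of NFE2L2 is the read-out, measured by microfluidic TaqMan qRT-PCR and normalized to three housekeeping genes. Human HepaRG cultures received test chemical for 48 h at up to 100 uM in half-log steps. Gain or loss of signal is fitted relative to 0.5% DMSO.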

Read-out in test [9]: succinate dehydrogenase complex iron sulfur subunit B (SDHB), SDHB (gene 6390)
The test can be described thus: LTEA_HepaRG_SDHB: Life Technologies and Expression Analysis (LTEA) Assay for succinate dehydrogenase complex iron sulfur subunit B (SDHB) using HepaRG (AID 2283528). The method in brief:
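SDHB transcript level read by TaqMan qRT-PCR, housekeeping-normalised (ACTB, GAPDH, POLR2A), after 48 h chemical treatment of plated HepaRG cells; eight concentrations top 100 uM, half-log steps, 0.5% DMSO, duplicates; fitted both directions against DMSO.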

Read-out in test [10]: Signal transducer and activator of transcription 3 (Homo sapiens) (UniProt P40763)
The test is described as follows: LTEA_HepaRG_STAT3: Life Technologies and Expression Analysis (LTEA) Assay for Signal transducer and activator of transcription (STAT3) using HepaRG (AID 2283529). The method in brief:
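Read-out is STAT3 mRNA level by qRT-PCR, normalized to three housekeeping genes, in human HepaRG liver cells treated for 48 h. Concentrations ran from 100 uM downward in half-log steps; curves were fitted for gain or loss relative to 0.5% DMSO.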

Read-out in test [11]: solute carrier (SLCO1B1), SLCO1B1 (gene 10599)
The test is described as follows: LTEA_HepaRG_SLCO1B1: Life Technologies and Expression Analysis (LTEA) Assay for solute carrier (SLCO1B1) using HepaRG (AID 2283530). The method in brief:
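HepaRG, serum-free induction medium, 48 h dosing, 8-pt half-log from 100 uM, 0.5% DMSO vehicle, duplicates. Readout: SLCO1B1 mRNA, qRT-PCR, ACTB/GAPDH/POLR2A normalization; up or down fit vs DMSO.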

Read-out in test [12]: sulfotransferase 2A1 (SULT2A1), SULT2A1 (gene 6822)
The test can be described thus: LTEA_HepaRG_SULT2A1: Life Technologies and Expression Analysis (LTEA) Assay for sulfotransferase 2A1 (SULT2A1) using HepaRG (AID 2283531). The method in brief: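 Transcript levels of SULT2A1, quantified by qRT-PCR and normalized to three housekeeping genes, serve as the readout. Human HepaRG cultures receive test chemicals for 48 h at up to 100 uM in half-log steps, with 0.5% DMSO vehicle.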

Read-out in test [13]: Transforming Growth Factor (TGFA), TGFA (gene 7039)
The test can be described thus: LTEA_HepaRG_TGFA: Life Technologies and Expression Analysis (LTEA) Assay for Transforming Growth Factor (TGFA) using HepaRG (AID 2283532). The method in brief:
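HepaRG (human liver line), 48 h exposure, 8 conc. half-log down from 100 uM, 0.5% DMSO vehicle, duplicates; serum-free induction medium. TGFA mRNA by TaqMan qRT-PCR, ACTB/GAPDH/POLR2A normalization; gain/loss fit vs DMSO.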

Read-out in test [14]: Transforming Growth Factor (TGFB1), TGFB1 (gene 7040)
The test is described as follows: LTEA_HepaRG_TGFB1: Life Technologies and Expression Analysis (LTEA) Assay for Transforming Growth Factor (TGFB1) Transporter using HepaRG (AID 2283533). The method in brief:
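HepaRG, 48 h post-plating, switched to serum-free induction medium; chemicals 100 uM top, half-log, 8 pts, 0.5% DMSO, dup; 48 h exposure; RNA → Fluidigm TaqMan qRT-PCR; norm ACTB/GAPDH/POLR2A; bidirectional fit vs DMSO.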

Read-out in test [15]: TIMP1, TIMP1 (gene 7076)
The test can be described thus: LTEA_HepaRG_TIMP1: Life Technologies and Expression Analysis (LTEA) Assay for TIMP1 using HepaRG (AID 2283534).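 Further: TaqMan qRT-PCR signal normalized to ACTB GAPDH and POLR2A housekeeping genes.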 The method in brief:
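Readout is TIMP1 mRNA level measured by qRT-PCR and normalized to three housekeeping genes. Human HepaRG cells were treated for 48 h in duplicate at eight concentrations up to 100 uM (0.5% DMSO); gain or loss fitted against DMSO.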

Read-out in test [16]: Tumor necrosis factor receptor 1 (TNFRSF1A), TNFRSF1A (gene 7132)
The test is described as follows: LTEA_HepaRG_TNFRSF1A: Life Technologies and Expression Analysis (LTEA) Assay for Tumor necrosis factor receptor 1 (TNFRSF1A) using HepaRG (AID 2283535). The method in brief:
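Read-out is TNFRSF1A transcript level by TaqMan qRT-PCR, normalized to three housekeeping genes, scored as gain or loss of signal versus 0.5% DMSO. Human HepaRG cells received test chemicals for 48 h at up to 100 uM (half-log series).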

Read-out in test [17]: Thyroid Hormone Responsive (THRSP), THRSP (gene 7069)
The test is described as follows: LTEA_HepaRG_THRSP: Life Technologies and Expression Analysis (LTEA) Assay for Thyroid Hormone Responsive (THRSP) using HepaRG (AID 2283536). The method in brief: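 mRNA induction or loss relative to 0.5% DMSO vehicle was fitted bidirectionally across an eight-point curve whose highest exposure was 100 uM. Human HepaRG liver cells received chemicals in duplicate over 48 h before RNA extraction.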

Read-out in test [18]: Cellular tumor antigen p53 (Homo sapiens) (UniProt P04637)
The test can be described thus: LTEA_HepaRG_TP53: Life Technologies and Expression Analysis (LTEA) Assay for Tumor Protein P53 (TP53) using HepaRG (AID 2283537). The method in brief: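 TP53 transcript measured by qRT-PCR, normalized to three housekeeping genes, after 48 h treatment of human HepaRG cultures with chemicals from 100 uM downward in half-log steps (0.5% DMSO vehicle, serum-free induction medium). Up- or down-regulation fitted against DMSO.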

Read-out in test [19]: Nuclear factor NF-kappa-B p105 subunit (Homo sapiens) (UniProt P19838)
The test can be described thus: LTEA_HepaRG_NFKB1: Life Technologies and Expression Analysis (LTEA) Assay for Nuclear Factor Kappa B Subunit 1 (NFKB1) using HepaRG (AID 2283521).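 Further: differentiated human HepaRG liver cells in serum-free induction medium.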 The method in brief:
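NFKB1 transcript was measured by TaqMan qRT-PCR on Fluidigm arrays, normalised to three housekeeping genes and fitted in both directions against 0.5% DMSO. HepaRG cells were dosed in duplicate for 48 h in serum-free induction medium, eight half-log steps from 100 uM.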

The source made the active and inactive calls. How the source made its calls: active means hit-call score of the fitted dose curve at least 0.9, where 1 is the maximum; inactive means score below 0.9.

The term AC50 denotes the midpoint of the concentration-response curve, whichever way the signal moves.

Signal transducer and activator of transcription 3 (Homo sapiens), sequence (P40763 whole entry, looked up): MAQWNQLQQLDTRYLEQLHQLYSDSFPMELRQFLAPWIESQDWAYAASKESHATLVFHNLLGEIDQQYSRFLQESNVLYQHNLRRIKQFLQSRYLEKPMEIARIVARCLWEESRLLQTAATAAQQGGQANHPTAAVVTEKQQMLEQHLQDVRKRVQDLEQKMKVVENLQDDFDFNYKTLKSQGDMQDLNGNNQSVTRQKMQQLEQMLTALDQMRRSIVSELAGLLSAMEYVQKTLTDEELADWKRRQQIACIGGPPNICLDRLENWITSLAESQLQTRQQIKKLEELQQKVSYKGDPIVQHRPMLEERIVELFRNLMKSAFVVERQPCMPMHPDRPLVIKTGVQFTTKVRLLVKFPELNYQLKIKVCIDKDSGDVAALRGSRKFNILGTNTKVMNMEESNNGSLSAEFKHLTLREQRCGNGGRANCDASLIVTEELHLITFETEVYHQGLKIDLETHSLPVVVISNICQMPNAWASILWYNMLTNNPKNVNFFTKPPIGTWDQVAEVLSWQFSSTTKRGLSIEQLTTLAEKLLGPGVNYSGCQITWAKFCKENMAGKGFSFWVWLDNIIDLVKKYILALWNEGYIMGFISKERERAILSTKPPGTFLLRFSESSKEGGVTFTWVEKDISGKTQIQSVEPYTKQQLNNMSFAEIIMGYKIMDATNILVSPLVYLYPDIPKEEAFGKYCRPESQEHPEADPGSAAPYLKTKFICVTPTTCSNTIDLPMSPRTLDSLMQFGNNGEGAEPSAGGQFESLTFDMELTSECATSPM
Cellular tumor antigen p53 (Homo sapiens), sequence (P04637 whole entry, looked up): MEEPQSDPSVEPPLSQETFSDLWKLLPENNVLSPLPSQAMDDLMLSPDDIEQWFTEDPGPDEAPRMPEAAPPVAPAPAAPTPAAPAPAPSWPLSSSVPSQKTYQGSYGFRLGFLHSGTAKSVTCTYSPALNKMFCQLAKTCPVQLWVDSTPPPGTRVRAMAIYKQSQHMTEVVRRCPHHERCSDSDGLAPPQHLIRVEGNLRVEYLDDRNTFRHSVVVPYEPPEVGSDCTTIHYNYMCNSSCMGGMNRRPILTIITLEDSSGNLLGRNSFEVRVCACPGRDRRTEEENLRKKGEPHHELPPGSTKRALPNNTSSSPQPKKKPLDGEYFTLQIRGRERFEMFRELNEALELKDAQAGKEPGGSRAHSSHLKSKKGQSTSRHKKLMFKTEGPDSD
Nuclear factor erythroid 2-related factor 2 (Homo sapiens), sequence (Q16236 whole entry, looked up): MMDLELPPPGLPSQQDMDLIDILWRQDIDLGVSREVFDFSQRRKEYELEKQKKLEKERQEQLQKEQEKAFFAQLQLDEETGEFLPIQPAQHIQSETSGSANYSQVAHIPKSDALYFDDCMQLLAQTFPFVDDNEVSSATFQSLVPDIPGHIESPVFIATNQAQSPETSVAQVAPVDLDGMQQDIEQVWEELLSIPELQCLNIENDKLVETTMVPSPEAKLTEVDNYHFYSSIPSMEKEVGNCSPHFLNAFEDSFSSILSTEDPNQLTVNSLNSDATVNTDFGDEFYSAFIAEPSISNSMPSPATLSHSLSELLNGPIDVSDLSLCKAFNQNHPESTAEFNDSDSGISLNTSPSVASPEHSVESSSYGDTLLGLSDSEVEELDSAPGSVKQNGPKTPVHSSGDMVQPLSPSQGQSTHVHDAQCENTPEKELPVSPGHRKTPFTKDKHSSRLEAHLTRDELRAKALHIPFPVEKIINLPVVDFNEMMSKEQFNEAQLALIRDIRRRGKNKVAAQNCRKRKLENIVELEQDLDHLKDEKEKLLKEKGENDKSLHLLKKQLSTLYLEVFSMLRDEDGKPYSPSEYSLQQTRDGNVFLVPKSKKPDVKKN
Nuclear factor NF-kappa-B p105 subunit (Homo sapiens), sequence (P19838 whole entry, looked up): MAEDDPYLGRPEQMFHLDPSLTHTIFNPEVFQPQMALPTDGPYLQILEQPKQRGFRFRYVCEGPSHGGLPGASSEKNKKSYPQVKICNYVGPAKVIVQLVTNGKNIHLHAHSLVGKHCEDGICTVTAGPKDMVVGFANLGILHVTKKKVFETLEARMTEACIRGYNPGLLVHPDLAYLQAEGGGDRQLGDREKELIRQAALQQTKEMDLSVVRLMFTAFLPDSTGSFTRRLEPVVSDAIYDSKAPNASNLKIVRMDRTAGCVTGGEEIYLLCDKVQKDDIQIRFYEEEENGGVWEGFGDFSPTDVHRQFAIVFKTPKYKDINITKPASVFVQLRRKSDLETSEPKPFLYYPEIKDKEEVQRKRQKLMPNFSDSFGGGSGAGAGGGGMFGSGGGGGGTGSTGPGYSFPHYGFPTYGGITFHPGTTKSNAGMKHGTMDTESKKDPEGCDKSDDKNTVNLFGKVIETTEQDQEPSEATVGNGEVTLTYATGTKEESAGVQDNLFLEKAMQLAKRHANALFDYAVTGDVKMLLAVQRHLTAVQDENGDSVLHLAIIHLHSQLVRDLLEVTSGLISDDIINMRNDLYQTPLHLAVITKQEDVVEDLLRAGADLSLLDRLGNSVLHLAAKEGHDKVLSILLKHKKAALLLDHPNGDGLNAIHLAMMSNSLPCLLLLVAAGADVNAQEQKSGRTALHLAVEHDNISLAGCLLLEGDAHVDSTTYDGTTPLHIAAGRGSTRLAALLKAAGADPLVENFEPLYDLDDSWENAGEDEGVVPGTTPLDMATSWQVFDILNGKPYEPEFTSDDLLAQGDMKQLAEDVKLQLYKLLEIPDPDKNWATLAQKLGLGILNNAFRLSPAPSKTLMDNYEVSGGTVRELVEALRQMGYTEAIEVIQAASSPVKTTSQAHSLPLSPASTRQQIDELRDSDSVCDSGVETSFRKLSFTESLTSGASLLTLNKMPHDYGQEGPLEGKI

For `CC(=O)O`, the molecule was called inactive in [1], in test [2], in [3], in [4], in test [5] and in test [6]. The molecule was called inactive in [7], in test [8], in test [9], in test [10], in test [11] and in test [12]. The outcome in test [13], in test [14], in [15], in [16] and in [17] was inactive.
`CC(C)c1cccc(C(C)C)c1NC(=O)NS(=O)(=O)c1cc(C(C)(C)O)co1`: the outcome in test [1], in test [2], in test [3], in test [4], in test [5] and in test [6] was inactive. The molecule was called inactive in test [7], in test [8], in [9], in test [10], in [11] and in test [12]. The call in test [13], in test [14], in [16], in test [17] and in test [18] was inactive.
`COC(=O)CCC(=O)OC`: the molecule was classed as inactive in test [1], in test [2], in test [19], in test [3], in test [4] and in [5]. In addition, the molecule was classed as inactive in test [6], in test [7], in test [8], in [9], in [10] and in test [11]. For the same molecule, the call in [12], in test [13], in [14], in [16], in test [17] and in [18] was inactive.
`OCC(CO)n1cnc(-c2ccc(F)cc2)c1-c1ccnc(Oc2ccccc2)n1`: the molecule was called inactive in [1], in [2], in test [19], in [3], in test [4] and in [5]. For the same molecule, the molecule was classed as inactive in [6], in [7], in test [9], in test [10], in test [11] and in [12]. Also, the molecule was called inactive in [13], in test [14], in [16], in [17] and in test [18]. Also, the concentration at half-maximal activity (AC50) in [8] was 33.8 µM (active).
